Experiment [1] is described as follows: Quantitative High-Throughput drug screen in 47 multiple myeloma cell lines against the NCATS MIPE library collection: U266_ATCC cell viability assay (AID 1919864). Note: nearly all actives have a fitted effect of over 35% in size. The essentials: (§1)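 ATP-based luminescence (CellTiter-Glo, 5 min RT incubation) quantified surviving cells following two days' treatment with MIPE 4.0 agents at 37 °C, 5% CO2.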
The nature of experiment [2]: Quantitative High-Throughput drug screen in 47 multiple myeloma cell lines against the NCATS MIPE library collection: UTMC2_PLB cell viability assay (AID 1919868). Note: nearly all actives have a fitted effect of over 55% in size. The essentials:
as §1

Experiment [3] in a line: Quantitative High-Throughput drug screen in 47 multiple myeloma cell lines against the NCATS MIPE library collection: SKMM1_PLB cell viability assay (AID 1919863). For viability: series mostly up to about 46 µM. Note: nearly all actives have a fitted effect of over 35% in size. Conditions: SKMM1 myeloma viability, CellTiter-Glo ATP, 48 h; viability: active compounds read low. The procedure, abridged: as §1
For orientation: Cellular ATP, detected with luciferase, serves as a proxy for viable cell number.

Experiment [4] can be described thus: Quantitative High-Throughput drug screen in 47 multiple myeloma cell lines against the NCATS MIPE library collection: PE2_PLB cell viability assay (AID 1919869). Note: nearly all actives have a fitted effect of over 35% in size. The procedure, abridged: as §1
Experiment [5] can be described thus: Quantitative High-Throughput drug screen in 47 multiple myeloma cell lines against the NCATS MIPE library collection: RPMI8226_ATCC cell viability assay (AID 1919871). Note: nearly all actives have a fitted effect of over 30% in size. The essentials:
as §1

Experiment [6] can be described thus: Quantitative High-Throughput drug screen in 47 multiple myeloma cell lines against the NCATS MIPE library collection: XG6_PLB cell viability assay (AID 1919865). Note: nearly all actives have a fitted effect of over 40% in size. The essentials: as §1
Experiment [7] in a line: Quantitative High-Throughput drug screen in 47 multiple myeloma cell lines against the NCATS MIPE library collection: PCM6_Riken cell viability assay (AID 1919870). Note: nearly all actives have a fitted effect of over 30% in size. The procedure, abridged:
as §1

Experiment [8] can be described thus: Quantitative High-Throughput drug screen in 47 multiple myeloma cell lines against the NCATS MIPE library collection: VP6_DJ cell viability assay (AID 1919867). Note: nearly all actives have a fitted effect of over 40% in size. The essentials:
as §1

Experiment [9] in a line: Quantitative High-Throughput drug screen in 47 multiple myeloma cell lines against the NCATS MIPE library collection: XG1_PLB cell viability assay (AID 1919866). Note: nearly all actives have a fitted effect of over 35% in size. The essentials: as §1

Inconclusive results are not listed. Values without a mark were called inactive. Calls of active or inactive are those of the source. Calls come from the whole dose curve; as a rule, active = well fitted cell-killing curve with a large enough effect; inconclusive = small, poorly fitted or top-dose-only effect, or effect the other way; inactive = no such curve, though single readings can be large or run the other way.
Potency is the fitted concentration of half-maximal effect.

On to `COc1cc2ncnc(Nc3cccc(Cl)c3)c2cc1OC`, for which the Potency in experiment [1] was 0.132 µM (active). In experiment [2], the Potency result is “inactive”.

Turning to `O=C(O)c1cccnc1`, the viability in experiment [3] was 107%. The Potency result in experiment [4] and in [5] was “inactive” in each case.

Turning to `NC(=O)c1ccc2[nH]ccc2c1`, the Potency entry in experiment [6], in experiment [4] and in experiment [5] was “inactive” in each case.

Regarding `S=P(N1CC1)(N1CC1)N1CC1`, the viability in experiment [3] is 142%. The Potency in experiment [6] is 23.5 µM (active). In addition, the Potency result in experiment [4], in [7] and in experiment [5] was “inactive” in each case.

For the compound `Cc1ccnc2c1NC(=O)c1cccnc1N2C1CC1`, the Potency in [1] was 16.6 µM (active); in experiment [6], 23.5 µM (active); in experiment [8] it was 26.4 µM (active); in experiment [4] it was 26.4 µM (active); in experiment [7], 26.4 µM (active). Moreover, the Potency result in experiment [5] is “inactive”.

On to `O=NN(CCCl)C(=O)NC1CCCCC1`, for which the Potency entry in [6], in experiment [8], in experiment [2], in experiment [4] and in experiment [7] was “inactive” each time.

For the compound `CN1CCN(c2c(F)cc3c(=O)c(C(=O)O)cn4c3c2OCN4C)CC1`, the Potency entry in experiment [1], in experiment [9], in [2], in [4], in experiment [7] and in experiment [5] was “inactive” each time.

Take `CC(C)OC(=O)OCOP(=O)(CO[C@H](C)Cn1cnc2c(N)ncnc21)OCOC(=O)OC(C)C`: the Potency in experiment [7] was 16.6 µM (active).

For the compound `CC(C)OC(=O)C(C(=O)OC(C)C)=C1SC=CS1`, the Potency result in [6], in experiment [8], in experiment [4] and in experiment [7] was “inactive” in each case.

On to `CCN(C)C(=O)Oc1cccc([C@H](C)N(C)C)c1`, for which the Potency result in experiment [9] and in experiment [4] was “inactive” throughout.

For `COc1cc2c(Nc3ccc(Br)cc3F)ncnc2cc1OCC1CCN(C)CC1`, the Potency is 7.43 µM (active) in experiment [6], 7.43 µM (active) in experiment [9] and 23.5 µM (active) in [5].

On to `CCCc1nc(C)c2c(=O)[nH]c(-c3cc(S(=O)(=O)N4CCN(CC)CC4)ccc3OCC)nn12`, for which the Potency is 9.35 µM (active) in experiment [3]; 4.69 µM (active) in experiment [6]; 10.5 µM (active) in [2]; 5.9 µM (active) in experiment [4]; 5.26 µM (active) in experiment [7]; 9.35 µM (active) in [5].

`CC1(C)[C@H](C(=O)O)N2C(=O)C[C@H]2S1(=O)=O`: the viability in experiment [3] was 120%. For the same compound, the Potency result in experiment [6], in experiment [8], in [4] and in experiment [5] was “inactive” in each case.

Consider `CC(C)NCC(O)c1ccc(NS(C)(=O)=O)cc1` (configuration not stated), for which, in [3], the viability was 159%. Further, the Potency result in experiment [6], in [2], in [4] and in experiment [7] was “inactive” each time.

Regarding `CS(=O)(=O)c1ccc([C@@H](O)[C@@H](CO)NC(=O)C(Cl)Cl)cc1`, the Potency result in [1] was “inactive”. Moreover, the Potency is 18.7 µM (active) in experiment [6]; 18.7 µM (active) in [9]; 16.6 µM (active) in experiment [8]; 13.2 µM (active) in experiment [2]; 16.6 µM (active) in experiment [7]; 2.35 µM (active) in experiment [5].

In the case of `CC(C)Cn1cnc2c(N)nc3ccccc3c21`, in experiment [3], the Potency is 14.8 µM (active). In addition, the Potency entry in experiment [8] and in experiment [4] was “inactive” in each case.

As for `CC1=NN(c2ccccc2)C(=O)C1`, the Potency in [6] was 7.43 µM (active). Further, the Potency result in [4], in experiment [7] and in experiment [5] was “inactive” throughout.

Take `OC(Cn1cncn1)(Cn1cncn1)c1ccc(F)cc1F`: the Potency entry in experiment [1], in experiment [6], in experiment [8], in experiment [2], in [4] and in experiment [7] was “inactive” in each case. In addition, in [5], the Potency was 5.26 µM (active).

Consider `CCn1cc(C(=O)O)c(=O)c2cc(F)c(N3CCN(C)CC3)cc21`, for which, in [3], the Potency was 5.26 µM (active). For the same compound, the Potency entry in experiment [9], in [8], in [2], in experiment [4] and in experiment [7] was “inactive” in each case.

With `CCOC(=O)c1ccc(C#Cc2ccc3c(c2)C(C)(C)CCS3)nc1`, the viability in experiment [3] was 115%. Moreover, the Potency entry in experiment [4] and in experiment [5] was “inactive” throughout.

On to `NNC(=O)c1ccncc1`, for which the Potency entry in experiment [6], in experiment [9], in experiment [4], in [7] and in experiment [5] was “inactive” in each case.

With `Cc1oc(=O)oc1CN1CCN(c2cc3c(cc2F)c(=O)c(C(=O)O)c2n3C(C)S2)CC1` (configuration not stated), the Potency entry in experiment [8], in experiment [7] and in experiment [5] was “inactive” throughout. For the same compound, in experiment [4], the Potency is 13.2 µM (active).

`Cc1onc(-c2ccccc2Cl)c1C(=O)N[C@@H]1C(=O)N2[C@@H]1SC(C)(C)[C@@H]2C(=O)O`: the Potency entry in [6], in experiment [8], in [4], in [7] and in experiment [5] was “inactive” each time.

As for `O=C(O)c1ccc(-n2nc(-c3ccccc3O)nc2-c2ccccc2O)cc1`, the Potency was 20.9 µM (active) in experiment [6], 16.6 µM (active) in experiment [8] and 23.5 µM (active) in [7].

Take `CC1CC2C3CCC4=CC(=O)C=C[C@]4(C)[C@@]3(F)[C@@H](O)C[C@]2(C)[C@@]1(O)C(=O)CO` (some centres not stated): the Potency entry in experiment [6], in experiment [9] and in experiment [4] was “inactive” in each case. In addition, the Potency in experiment [8] was 0.209 µM (active); in experiment [7], 0.118 µM (active); in experiment [5], 0.0296 µM (active).

Regarding `COC(=O)Nc1nc2ccc(S(=O)c3ccccc3)cc2[nH]1` (configuration not stated), the Potency in experiment [6] is 9.35 µM (active); in [9], 8.33 µM (active); in experiment [8], 13.2 µM (active).

Broadly, the viability is a read-out of living cells in per cent, often relative to untreated cells.
